Potency and activity change, negative = inhibition data for 32 compounds are collected here from PubChem BioAssay (NCATS).

Records with an inconclusive call do not appear. Where a call stands in place of a potency, no number is given. The source made the active and inactive calls. Calls come from the whole dose curve; as a rule, active = well fitted inhibition curve with a large enough effect; inconclusive = small, poorly fitted or top-dose-only effect; inactive = flat fitted curve, though single readings scatter.

The target in this assay is Calcium and integrin-binding protein 1 (Homo sapiens) (UniProt Q99828). The assay is described as follows: Primary qHTS for Identification of Calcium Integrin Binding Protein 1 (CIB1) Competitor (AID 1508620).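 Note: GST tagged CIB1 binding a fluorescein labelled alphaIIb integrin peptide tracer; top concentration of the series differs between compounds.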 As to conditions: CIB1-GST / FITC-alphaIIb peptide fluorescence polarization; series mostly up to 114 µM. The method, boiled down: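 Fluorescence polarization competition: CIB1-GST (1 uM final) preincubated with compound 15 min at room temperature, then FITC-labeled alphaIIb peptide (100 nM final) added for another 15 min. Polarization read at Ex 480/Em 540.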
Sequence of Calcium and integrin-binding protein 1 (Homo sapiens) (Q99828 whole entry, looked up): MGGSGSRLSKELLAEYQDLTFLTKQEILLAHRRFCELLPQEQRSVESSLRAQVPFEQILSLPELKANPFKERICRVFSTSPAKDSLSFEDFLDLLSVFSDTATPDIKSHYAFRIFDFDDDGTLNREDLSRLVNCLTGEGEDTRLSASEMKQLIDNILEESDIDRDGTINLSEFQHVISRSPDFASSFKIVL
(Quantitative high-throughput screening tests each substance at several concentrations.)
For the compound `CCC[C@@H]1O[C@@H]2C[C@H]3[C@@H]4CCC5=CC(=O)C=C[C@]5(C)[C@H]4[C@@H](O)C[C@]3(C)[C@]2(C(=O)CO)O1`, the Potency result is “inactive”.

Consider `CO[C@H]1C[C@@H]2CC[C@@H](C)[C@@](O)(O2)C(=O)C(=O)N2CCCC[C@H]2C(=O)O[C@H]([C@H](C)C[C@H]2CC[C@@H](OP(C)(C)=O)[C@H](OC)C2)CC(=O)[C@H](C)/C=C(\C)[C@@H](O)[C@@H](OC)C(=O)[C@H](C)C[C@H](C)/C=C/C=C/C=C/1C`, for which the Potency entry is “inactive”. Same read-out and setting: the result for `CC(=O)O[C@H]1CC[C@H](C)[C@@]2(C)[C@H](OC(C)=O)c3c(C)coc3C(=O)[C@H]12` reads “inactive”; that for `COC1/C=C/C(C)(O)C(SCC(N)C(=O)O)CC(=O)OC(C)C(C)CC/C=C/1C` (configuration not stated), “inactive”; that for `C/C=C/c1ccc2c(c1)[C@@H](C)[C@H](c1ccc(O)cc1)O2`, “inactive”. On the same count and under the same terms, the result for `CNC(C)C(=O)NC(C(=O)N1CCCC1c1nc(C(=O)c2ccc(F)cc2)cs1)C1CCCCC1` (configuration not stated) reads “inactive”; that for `C=C1CCC2C(C)(C)CCC[C@]2(C)[C@H]1C/C=C(\CO)C(=O)C(=O)O` (some centres not stated), “inactive”; that for `C=C1C(OC2OCC(O)C(O)C2O)CC2C(C)(C)C(O)CCC2(C)C1CC/C(C)=C\CO` (configuration not stated), “inactive”. Consider `CC(=O)O[C@@H]1[C@H](O[C@@H]2O[C@@H](CO)[C@H](O)[C@H]2O)[C@@H](O[C@@H]2O[C@@H](C)[C@H](O[C@@H]3OC[C@@H](O)[C@H](O)[C@H]3O)[C@@H](O)[C@H]2O)[C@H](OC(=O)[C@]23CCC(C)(C)C[C@H]2C2=CCC4[C@@]5(C)CC[C@H](O[C@@H]6O[C@H](C(=O)O)[C@@H](O)[C@H](O)[C@H]6O[C@@H]6O[C@H](CO)[C@H](O)[C@H](O)[C@H]6O)[C@@](C)(C=O)C5CC[C@@]4(C)[C@]2(C)CC3)O[C@@H]1C` (some centres not stated), for which the activity change, negative = inhibition was -9.52% [at 12.4 µM] (inactive). Regarding `C/C(=C/CO)CC[C@@H]1[C@@](C)(O)CCC2C(C)(C)CCC[C@]21C` (some centres not stated), the Potency result is “inactive”. The same measure, in the same setting: with `Fc1ccc2nc(CCC#Cc3ccccn3)cn2c1` the entry was “inactive”; with `CC(=O)O[C@@H]1c2c3c(cc(O)c2C(=O)O[C@@H]1C)O[C@@]1(C)[C@@H](O)C[C@H]2C(C)(C)C(=O)C=C[C@]2(C)[C@@H]1C3`, “inactive”. The same measure, in the same setting: the result for `Cc1cccc(-c2[nH]c(Cc3cccc(C(N)=O)c3)nc2-c2ccc3nccnc3c2)n1` reads “inactive”. Still for that read-out and setting: with `N[C@H]1Cc2ccccc2N(O)C1=O` the entry was “inactive”. For `COc1c(/C=C/C(C)(C)O)ccc2c1C(=O)OCc1cc(C)cc(O)c1O2`, the Potency entry is “inactive”. The same measure, in the same setting: the result for `C=C1CC[C@H]2[C@@](C)(CCC(O)[C@@]2(C)CO)[C@@H]1CCC1=CCOC1=O` (some centres not stated) reads “inactive”; that for `CC#CC(=O)N1CCC[C@H]1c1nc(-c2ccc(C(=O)Nc3ccccn3)cc2)c2c(N)nccn12`, “inactive”; that for `COc1cc2c(c(OC)c1CC=C(C)C)C[C@H](c1ccc(O)cc1O)CO2`, “inactive”.

In the case of `OC/C=C/c1ccc(O[C@@H]2O[C@H](CO)[C@@H](O)[C@H](O)[C@H]2O)cc1`, the Potency result was “inactive”.

On to `CC(c1ncncc1F)C(O)(Cn1cncn1)c1ccc(F)cc1F` (configuration not stated), for which the Potency result is “inactive”.

As to `NC(=O)c1csc(C2OC(CO)C(O)C2O)n1` (configuration not stated), the Potency entry is “inactive”. Same read-out and setting: with `C/C=C/C=C/C=C/C(=O)OC1C=C(C=O)C(O)(C(=O)O)C2(C)CCCC(C)(C)C12` (configuration not stated) the entry was “inactive”.

For `COc1ccc(CCC(=O)c2c(O)cc(O)cc2O[C@@H]2O[C@H](CO)[C@@H](O)[C@H](O)[C@H]2O)cc1`, the Potency entry is “inactive”. With `Cc1c(F)cc(C(=O)NC2CC2)cc1-c1c(F)cn2c(C(C)(C)C)nnc2c1F`, the Potency entry is “inactive”. Take `CC12CCC(OC3OC(CO)C(O)C(OC4OC(CO)C(O)C(O)C4O)C3O)CC1=CCC1C2CCC2(C)/C(=C3/COC(=O)C3)CCC12O` (configuration not stated): the Potency result was “inactive”. On the same count and under the same terms, the result for `CC1(C)CCCC2(C)C(CO)C(CO)=CCC12` (configuration not stated) reads “inactive”; that for `CO[C@H]1/C=C\O[C@@]2(C)Oc3c(C)c(O)c4c(O)c(c5c(nc6cc(C)ccn65)c4c3C2=O)NC(=O)/C(C)=C\C=C/[C@H](C)[C@H](O)[C@@H](C)[C@@H](O)[C@@H](C)[C@H](OC(C)=O)[C@@H]1C`, “inactive”. On the same count and under the same terms, with `C/C1=C\CCC2=C[C@@H](OC2=O)c2c(C)coc2C1` the entry was “inactive”; with `CCC(C)C(=O)OC1CC(C)C=C2C=CC(C)C(CCC(O)CC(O)CC(=O)O)C21` (configuration not stated), “inactive”; with `CC1(C)CCCC2(C)C1CC(=O)C13CC(CCC12)C(O)(CO)C3` (configuration not stated), “inactive”. On the same count and under the same terms, the result for `O=C(Nc1ccccc1-c1cn2c(CN3CCNCC3)csc2n1)c1ccc2ccccc2n1` reads “inactive”; that for `CC(O)c1cc(C(=O)N[C@@H](C)Cn2ccc(-c3ccc(C#N)c(Cl)c3)n2)n[nH]1` (some centres not stated), “inactive”.
